# Screening data (PubChem BioAssay)
# Hits are enriched below; roughly 8.3% of the tested compounds scored in any of these assays.
# HCMV antiviral: human cytomegalovirus inhibition | HFF cells, HCMV-luciferase reporter, 72 h; hits give low values | activity change, negative = inhibition, % at 57.5 µM | AID 1259415 | 410,000 tested, 4.5% active; in the data active means activity change below about -60%; inconclusive means no clear call, values can overlap the other calls; inactive means above about -39%
#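 HFF cells seeded 16 h at 37C, treated with compounds, infected with luciferase-reporter HCMV at MOI 1 PFU/cell; luciferase read at 72 h post infection, normalized to buffer-only and Salinomycin controls.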
# Lassa entry inh: Lassa virus entry inhibition | Potency, µM (series often up to 37.9 µM), without a hit: at the highest dose activity change, negative = inhibition, hits mostly inhibitors | 300,000 tested, 1.2% active | Lassa virus pseudotype entry inhibition, cell reporter | AID 540256; calls by dose curve; tested in HEK293 cells; further: potency means the concentration at half of the fitted maximal effect; nearly all actives have a fitted effect of over 50% in size
# FMDV inh: antivirals against foot and mouth disease virus; 410,000 tested, 1.2% active; AID 1159524; FMDV antiviral cell-based qHTS; Potency, µM (highest dose often 57.9 µM), for inactives: at the highest dose activity change, negative = inhibition, actives largely listed as inhibitors; calls by dose curve; tested in HEK293T cells; further: read-out not given here; potency means the concentration at half of the fitted maximal effect; nearly all actives have a fitted effect of over 45% in size
# Marburg entry inh: inhibitors of Marburg virus binding or cell entry; Marburg virus pseudotyped entry inhibition, cell reporter; Potency, µM (highest dose often 37.8 µM), without a hit: at the highest dose activity change, negative = inhibition, usual class: inhibitors; 300,000 tested, 1.8% active; calls by dose curve; tested in HEK293 cells; further: potency means the concentration at half of the fitted maximal effect
# HCV inh: HCV inhibition; Huh7.5.1 HCVcc-Cre infection, luciferase reporter, 44 h; Potency, µM (doses to about 41.8 µM), for inactives: at the top dose activity change, negative = inhibition, usual class: inhibitors; 340,000 tested, 3.4% active; AID 651820; further: potency means the concentration at half of the fitted maximal effect
#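 1,000 cells/well; 4 h culture; + compound; + HCVcc-Cre (~0.5 moi); 44 h; luciferase substrate, RT 15 min; read 15 sec.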
# Giardia FBPA inh: inhibitors of Giardia lamblia fructose-1,6-bisphosphate aldolase | A8B2U2 | purified Giardia FBPA | Potency, µM (top dose mostly 59.6 µM), without a hit: at the top dose activity, negative = inhibition, actives largely listed as inhibitors | 290,000 tested, 0.71% active; further: potency means the concentration at half of the fitted maximal effect; nearly all actives have a fitted effect of over 55% in size
# Target sequence (A8B2U2 whole entry, looked up): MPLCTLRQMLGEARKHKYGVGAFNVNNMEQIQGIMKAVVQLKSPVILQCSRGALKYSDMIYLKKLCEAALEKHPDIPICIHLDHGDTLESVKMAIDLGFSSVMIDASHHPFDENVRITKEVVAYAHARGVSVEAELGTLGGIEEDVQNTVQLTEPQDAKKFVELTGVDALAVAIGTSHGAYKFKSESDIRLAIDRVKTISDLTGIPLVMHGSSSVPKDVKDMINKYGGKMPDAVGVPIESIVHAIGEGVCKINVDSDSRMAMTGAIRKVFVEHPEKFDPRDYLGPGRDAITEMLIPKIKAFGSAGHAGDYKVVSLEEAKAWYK
#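 Giardia FBPA (40 nM reagent) was preincubated 10 min at RT with compound (up to 57.5 uM final), then substrate plus GAPDH/TPI/NAD/arsenate coupling system with diaphorase/resazurin was added; resorufin fluorescence (525/598 nm) was read after 20 min.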
# Active calls of the source: *; ? = inconclusive; . = not tested or not shown; [ ] = dose if it differs, or a comment. Unless noted, the call rests on the fitted dose curve; in most records, active means well fitted curve in the direction sought with a large enough effect; inconclusive means small, poorly fitted or top-dose-only effect, or another doubt; inactive means no such curve, though single readings can be large; an effect the other way counts as inactive or inconclusive. On the % scale 0 is the no-effect control and ±100 the full control effect.
SMILES,HCMV antiviral,Lassa entry inh,FMDV inh,Marburg entry inh,HCV inh,Giardia FBPA inh
Cc1cc(NC(=O)C(C)(C)C)cc(-c2nc3ncccc3o2)c1O,-11.8,-1.3%[46.1 µM],-1.2%,-5.6%[46.1 µM],.,.
O=C(Cc1csc(NC(=O)Nc2cccc(Cl)c2)n1)NC1CCCC1,-27.8,-13.9%,?,12.6µM*,?,.
O=C(C1CCOCC1)N1CC(=O)N2[C@@H](CO)[C@H](c3ccc(Br)cc3)[C@@H]2C1,-1.6,.,.,.,.,.
O=c1nc(/C=C/c2ccccc2C(F)(F)F)cc(C(F)(F)F)[nH]1,18.7,.,-18.3%,.,7.2%,-20.4%
Cc1csc(NC(=O)Cc2coc3cc(C)c(C(C)C)cc23)n1,-88.9*,2.82µM*,?,3.98µM*,10µM*,-1.2%
Cn1ncc2c(Nc3ccc(Cl)c(Cl)c3)ncnc21,-38.1,.,27.8%,.,?,-16.2%
O=C(Nc1cccc2ncccc12)c1ccc([N+](=O)[O-])o1,-99.8*,?,8.4%,?,25.1µM*,5.2%
O=[S+]1([O-])C[C@@H](N2CCN(CCO)CC2)[C@@H](COCc2ccccc2)N1,.,11.6%[46.1 µM],.,.,.,.
O=C1CCN(Cc2cccn2-c2ccccn2)CCN1Cc1ccccc1C(F)(F)F,.,.,0.0%,.,.,.
COc1ccc(NC(=O)CSCC(=O)N(C)CC(=O)Nc2c(C)cccc2C)cc1,-102.0*,.,1.1%,.,5.9%,.
COc1ccc(-c2noc(-c3ccccc3Cl)n2)cc1OC,60.6,-27.0%,.,13.4%,10µM*,-3.1%
CC(C)(C)c1cc(C(=O)N/N=C/c2cc3c(cc2Br)OCO3)n[nH]1,7.0,.,-20.6%,.,11.2µM*,.
COc1ccc(OC/C(O)=C(\C#N)c2nc3ccccc3[nH]2)cc1,-9.4,22.2%,17.9%,9.8%,0.1%,-20.8%
C[C@H]1CCCCO[C@H](CN(C)CC2CCCCC2)[C@@H](C)CN([C@@H](C)CO)C(=O)c2cc(NS(=O)(=O)c3ccccc3)ccc2O1,-62.9*,.,-2.0%,.,.,.
O=C(NCc1cccnc1)O[C@H]1CC[C@@]23CCCN2C(=O)CCC[C@H]3[C@H]1Cc1ccccc1,-4.5,.,.,.,.,.
COc1cc(-c2nc(-c3ccccc3)c(-c3cccs3)[nH]2)cc(OC)c1OC,21.0,-35.2%,0.0%,?,22.4µM*,-0.2%
COc1cc(-c2nc(-c3ccccc3)c(-c3cccs3)[nH]2)cc(OC)c1O,-1.5,-9.8%,?,8.1%,10µM*,-10.1%
COc1ccc(NC(=S)Nc2ccccc2)c(OC)c1,-8.7,.,5.4%,.,-24.5%,-6.4%
Cn1nc(-c2ccc(OCC(=O)N3CCN(Cc4ccccc4)CC3)cc2)c2ccccc2c1=O,?,-15.2%,15.8µM*,8.2µM*,6.31µM*,11.1%
Cc1ccc(-c2cc3onc(-c4ccccc4)c3c(=O)n2C)cc1,-70.8*,.,17.8µM*,.,-10.0%,.
COc1ccc(CNC(=O)Cc2c(C)c3c(cc(C)c4c(C)c(C)oc43)oc2=O)cc1,-13.5,-2.6%[46.1 µM],-9.8%,1.5%[46.1 µM],.,.
C#Cc1cccc(C(=O)NCc2nc(-c3ccccc3NC(=O)C3CCCO3)oc2C)c1 (centres undefined),.,.,-7.0%,.,.,.
CC(C)OC(=O)c1ccc(N2CCN(c3ccccc3F)CC2)nc1,13.1,.,-19.0%,.,11.2µM*,-6.6%
Cc1ccc(OCC(=O)N2CCN(c3nnc(-c4ccccc4)c4ccccc34)CC2)cc1,-83.3*,?,?,?,?,-1.7%
FC(F)(F)c1ccc(N2CCOCC2)c(Nc2nc3ccccc3n3cnnc23)c1,25.2,?,0.0%,4.11µM*,?,-4.3%
SMILES,HCMV antiviral,Lassa entry inh,FMDV inh,Marburg entry inh,HCV inh,Giardia FBPA inh
COc1ccc2ccc3cccc[n+]3c2c1,11.5,.,0.5%,.,?,.
CCC(NC(=O)Nc1cc(Cl)ccc1OC)c1c(-n2cccc2)sc2c1CCN(C)C2 (centres undefined),24.6,23.8%[46.1 µM],-4.6%,.,.,.
CCn1ccnc1CN1CCCC(C(=O)c2cc(C)c(OC)c(C)c2)C1 (centres undefined),-31.8,.,-28.9%,.,?,10.1%
CCCCOC(=O)c1ccc(NC(=O)c2csnn2)cc1,-2.3,?,18.6%,?,.,.
Cc1cccc2nc(COc3ccc(Cl)c4cccnc34)cn12,-80.3*,?,14.3%,-4.5%[46.1 µM],?,-12.1%
Cc1ccc(Cl)cc1N1CCN(CCCNC(=O)C2COc3ccccc3C2)CC1 (centres undefined),-37.5,10.1%[46.1 µM],?,.,.,.
COC(=O)C1=C(c2c(C)noc2C)C[C@@H]2CC[C@H]1N2C(=O)NC1CC1,-96.8*,.,-6.6%,.,-0.2%,.
COc1cccc(CN2CCCC(c3nc(-c4ccncc4)ncc3-c3ccccc3C)C2)c1O (centres undefined),.,.,-11.6%,.,.,.
N#C/C(=C(/O)COC(=O)CCCNC(=O)c1ccc(Cl)cc1)c1nc2ccccc2[nH]1,-93.4*,?,?,?,-4.9%,-7.3%
OC(CNCCCN1CCCCC1)COc1ccccc1 (centres undefined),-8.1,-1.3%,-23.3%,?,10µM*,-12.5%
Cc1[nH]c2ccccc2c1CCNC(=O)c1ccc2c(c1[N+](=O)[O-])C(=O)c1ccccc1C2=O,-75.3*,?,-18.3%,?,?,-27.1%
CCCCn1c(N)c(NCC(C)C)c(=O)[nH]c1=O,-91.0*,15.6%,-12.9%,0.0%,6.1%,-5.7%
COc1cccc([C@@H]2Oc3ccc(Br)cc3C(=O)[C@@H]2OC(=O)N[C@H]2CCCc3ccccc32)c1,.,.,.,-11.4%[14.2 µM],.,.
COc1ccc(/C=C/C2=CCN(Cc3ccc(OC)cc3)CC2)cc1,?,-16.0%[46.1 µM],-7.4%,4.47µM*,-21.7%,-11.1%
Cc1ccc(-n2ncc3c(Nc4cccc(C)c4)ncnc32)cc1,12.0,-4.2%[46.1 µM],31.4%,.,.,.
COc1ccc2cc(CNc3ccccc3)c(=O)n(CC(=O)Nc3ccc(C)cc3C)c2c1,-32.9,?,-12.0%,.,.,.
Cc1ccc(CNc2ncnc3sc(C(=O)N4CCC(N5CCCC(O)C5)CC4)c(C)c23)o1 (centres undefined),.,.,-2.0%,.,.,.
